This is an account of results in the GenesisPotency data set.

Screen size: about 1,300 compounds; about 55 (4%) were called active.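 The calls were made as follows: active = fitted EC50 between 10 nM and 100 µM, Hill slope size 0.5 to 2, real signal loss, low interference; inactive = the rest.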 Only a sample is shown. Potency and affinity values are given separately.

The assay concerns the target Ras-related C3 botulinum toxin substrate 1, Mus musculus (UniProt P63001). The assay can be described thus: activated Rac1 mutant nucleotide-binding inhibitors – biochemical, multiplex, GST-Rac1 beads, Bodipy-FL-GTP, flow cytometry, dose response (AID 1339). For orientation: In flow cytometry, cells or beads pass a laser one at a time.
Consider `COC(=O)c1cccc(NC(=O)c2nn(C)c(=O)c3ccccc23)c1`, for which the compound was classed as inactive. As for `Cc1ccc(C)c(N(CC(N)=O)S(C)(=O)=O)c1`, the result was inactive.

Regarding `Cc1nc2ccc(NC(=O)COc3ccccc3)cc2s1`, the compound was classed as inactive. Regarding `CCOC(=O)Cn1c(=O)c2c(nc(N3CCCCC3)n2C)n(C)c1=O`, the call was inactive. As to `CCc1ccccc1NCc1sc(C(=O)O)cc1C`, the outcome was inactive. Next, `O=C(O)c1ccc(CNCc2ccc(F)cc2)s1`: “inactive”. Take `Cc1cccc(CNc2nc(C)ccc2C(=O)O)c1`: the outcome was inactive.

Turning to `Cc1cc(C(F)F)n2nc(C(=O)Nc3ccc(S(=O)(=O)N4CCCCCC4)cc3)nc2n1`, the outcome was inactive. Next, `CCC(=O)c1ccc(OCC(=O)O)c(OC)c1`: “inactive”. Next, `O=C(CNC(=O)c1ccco1)OCN1C(=O)c2ccccc2C1=O`: “inactive”; `COc1ccc(CCNC(=O)C2CCCN2C(=O)NC2CCCCC2)cc1OC` (stereo not given): “inactive”. To `CC(C)(C)NC(=O)CSc1nccn1Cc1ccccc1` belongs “inactive”; to `CCCCNC(=O)c1cc([N+](=O)[O-])[nH]n1`, “inactive”; to `Nc1nc(CN2CCN(c3ccccc3F)CC2)nc(N2CCCc3ccccc32)n1`, “inactive”. `CCn1c2ccccc2c2nc3cc(C(=O)O)ccc3nc21`: the compound was classed as inactive. For the compound `COc1cccc(OCc2c(C)cccc2C)c1C(=O)O`, the result was inactive. Next, `COc1cccc(NC(=O)NCCCN2CCN(c3ccc(F)cc3)CC2)c1`: “inactive”. Regarding `Cc1nn(-c2ccc(F)cc2)c(Cl)c1/C=C(\CCC(=O)O)c1nc2ccccc2s1`, the call was inactive. Next, `Cn1c(=O)cc(N2CCOCC2)[nH]c1=O`: “inactive”; `Cc1cc2nc3c(=O)n(C4CCCCC4)c(=O)[nH]c3nc2cc1N`: “inactive”; `CNC(=O)C(C)NS(=O)(=O)c1ccc(F)cc1` (stereo not given): “inactive”. To `NC(=O)COC(=O)c1cccc2c1-c1ccccc1C2=O` belongs “inactive”. To `O=C(O)c1cc([N+](=O)[O-])ccc1NCc1ccccc1Cl` belongs “inactive”. Take `COc1cc(-c2cc(=O)c3c(O)cc(O)cc3o2)ccc1O`: the compound was called inactive.

On to `O=C(Cc1ccc(Nc2nc(=S)[nH]c3ccccc23)cc1)NC1CCCCC1`, for which the outcome was inactive.

With `Cc1cc(C(F)(F)F)c(C#N)c(SCC(=O)Nc2nc3ccccc3s2)n1`, the compound was classed as inactive. Next, `O=C(CSc1n[nH]c(=O)[nH]c1=O)N/N=C/c1ccccc1`: “inactive”; `O=C1CN=C(c2ccccc2)c2cc(Br)ccc2N1Cc1cc(=O)n2ccccc2n1`: “inactive”.

`CC(C)[C@H](NC(=O)c1ccccc1)C(=O)OCC(=O)NCCc1ccc(F)cc1`: the compound was classed as inactive. Next, `O=C(NCc1cccs1)c1cccn2c(=O)c3sccc3nc12`: “inactive”; `Cc1cc(C)cc(C(=O)N(NC(=O)Nc2ccc(Cl)cc2)C(C)(C)C)c1`: “inactive”; `Cn1c(NC(=S)Nc2ccccc2)nc2ccccc21`: “inactive”. Next, `O=C(Nc1cccc(-c2ccc3nncn3n2)c1)c1ccco1`: “inactive”; `CC(C)CCNC(=O)Cc1ccc(Nc2nc(=S)[nH]c3ccccc23)cc1`: “inactive”; `CCOc1c2ccc(C(=O)N[C@H](C)C3CCCCC3)cc2nn1CCOC`: “inactive”. Next, `CS(=O)(=O)N1N=C(c2ccccc2)CC1c1ccc2c(c1)OCO2` (stereo not given): “inactive”. Take `Cc1ccc(-c2cn3cccc(C)c3n2)cc1`: the outcome was inactive.

In the case of `CN1CCN(c2ccccc2NC(=O)c2ccc(-c3cccc([N+](=O)[O-])c3)o2)CC1`, the call was inactive.

Turning to `O=C(O)C1CCCN1C(=O)OCc1ccccc1` (stereo not given), the compound was classed as inactive.

Turning to `COc1ccc([N+](=O)[O-])cc1NC(=S)NC(NC(=O)Cc1ccc(OC)c(OC)c1)C(Cl)(Cl)Cl` (stereo not given), the compound was called inactive. To `Cc1ccc(-c2ccc(/C=C(\C#N)C(=O)Nc3cc(C)nn3-c3ccccc3)o2)cc1` belongs “inactive”; to `Cc1cccc2cc(CN(Cc3cccs3)C(c3nnnn3C3CCCC3)C(C)C)c(=O)[nH]c12` (stereo not given), “inactive”. Next, `Cc1cccc(OCCSc2nc3ccccc3n2CC(=O)O)c1C`: “inactive”. As to `CC(C)(C)c1ccc(OCCSc2nc3ccccc3n2CC(=O)O)cc1`, the compound was called inactive. To `COc1ccc(OC)c(/C=N/NC(=O)c2ccc(Cn3cc([N+](=O)[O-])cn3)o2)c1` belongs “inactive”; to `O=C(Nc1nc(-c2ccc(S(=O)(=O)N3CCCC3)cc2)cs1)c1cccs1`, “inactive”; to `Nc1cccc(S(=O)(=O)c2cccc(N)c2)c1`, “inactive”.

Take `Cc1ccc(/C=C(\CCC(=O)O)c2nc3ccccc3s2)cc1[N+](=O)[O-]`: the result was inactive. To `Cc1c(NC(=O)CCN2C(=O)c3ccccc3C2=O)c(=O)n(-c2ccccc2)n1C` belongs “inactive”; to `C=C(C)COc1ccc(-c2n[nH]c(C)c2-c2ccc(Br)cc2)c(O)c1`, “inactive”; to `CCc1ccc(OCc2ccc(C(=O)O)o2)cc1`, “inactive”. To `COc1ccc(N/C=C/c2nc(SC)nnc2C)cc1` belongs “inactive”; to `CCC(OC(=O)c1cc2sccc2n1C)C(=O)NCc1ccco1` (stereo not given), “inactive”; to `Br.COc1cc(NS(=O)(=O)c2ccc(Nc3nc(-c4ccccc4)cs3)cc2)nc(OC)n1`, “inactive”. On to `COc1ccc(-c2nn3c(-c4ccccn4)nnc3s2)cc1OC`, for which the call was inactive. Next, `COc1ccccc1-n1cc([C@@H]2C[C@H]3CN(c4ccccc4)C(=O)[C@]34CCCN24)cn1`: “inactive”. Next, `CC(=O)OC(C(=O)NC1CCCCC1)c1ccc(Cl)cc1` (stereo not given): “inactive”. To `COc1ccc(-c2nnc(S/C(=C/c3ccc(Cl)cc3)C(=O)O)o2)cc1` belongs “inactive”. As for `CC(C)C(=O)N1CCN(c2ccccc2NC(=O)c2cccc(Cl)c2)CC1`, the compound was classed as inactive. Turning to `Cc1nc2ncccn2c1-c1csc(Nc2ccccc2)n1`, the compound was classed as inactive. To `Cc1cccc(CNc2ncccc2C(=O)O)c1` belongs “inactive”; to `C=CCc1ccc(OCc2ccc(C(=O)O)o2)c(OC)c1`, “inactive”. Next, `COC(=O)c1ccc(COc2ccccc2/C=N/Nc2cccc(C(=O)O)c2)cc1`: “inactive”; `Cc1ccc(-n2c(SCc3cc(=O)n4ccsc4n3)nnc2-c2cccnc2)c(C)c1`: “inactive”. To `COc1cccc(OCc2ccccc2Br)c1C(=O)O` belongs “inactive”; to `CCc1nnc(NC(=O)CSc2nnc(CNc3ccc(F)cc3)n2C2CCCCC2)s1`, “inactive”. As for `CN(C)CCN(C(=O)c1ccc(N2C(=O)CCC2=O)cc1)c1nc2cc3c(cc2s1)OCO3.Cl`, the outcome was inactive. On to `Cc1cc(C)n2nc(C(=O)Nc3ccc(S(=O)(=O)N4CCCC4)cc3)nc2n1`, for which the compound was called inactive.

Consider `COc1ccc(/C=N/n2c(N)c(S(=O)(=O)c3cccs3)c3nc4ccccc4nc32)cc1OC`, for which the compound was called inactive. Next, `O=C(Oc1cccc(O)c1)C1CCCCC1`: “inactive”. To `COc1cc(NC(=O)c2cccs2)c(OC)cc1NC(=O)CCC(=O)Nc1cccc2ncccc12.Cl` belongs “inactive”; to `CC1(C)Cc2c(sc(NC(=O)c3ccc(Br)o3)c2C#N)CO1`, “inactive”. To `C=CCNc1nc(=S)[nH]c2cc(OC)c(OC)cc12` belongs “inactive”; to `O=C(COC(=O)/C=C/c1cccs1)Nc1ccc2ccccc2c1`, “inactive”. With `Cc1nc(NC(=O)/C=C/c2ccc(Cl)cc2Cl)sc1C(=O)N(C)C`, the compound was classed as inactive. To `O=C(C1CCCO1)N1CCN(C(=S)Nc2ccccc2C(F)(F)F)CC1` (stereo not given) belongs “inactive”; to `COc1ccc(CC(=O)Nc2ccc(C(=O)Nc3nccs3)cc2)cc1OC`, “inactive”. Consider `CS(=O)(=O)c1ccc(C(=O)OCc2nnc(-c3ccccc3)o2)cc1[N+](=O)[O-]`, for which the compound was called inactive.

Regarding `N#CC(c1ccc(Cl)nn1)c1ccc(Cl)cc1Cl` (stereo not given), the compound was called inactive.

In the case of `Cc1cc(C)c2sc(N(CCN(C)C)C(=O)c3cc(Cl)sc3Cl)nc2c1.Cl`, the result was inactive.
